# Experimental data reported in PubChem BioAssay AID588742 (Southern Research Specialized Biocontainment Screening …, 2011).
# In all, about 1,800 compounds went through this assay and about 410 (23%) were called active. The rule behind the calls is not given here. A selection follows. Entries with a potency or affinity are not part of this list.
# Assay: viability of Vero cells under compound – cytotoxicity control for flavivirus capping enzyme inhibitors (AID 588742)
# Conditions: cytotoxicity counter-screen; series mostly up to 40 µM
row,Compound,outcome
1,COc1cc(/C=N/NC(=S)N/N=C/c2cc(OC)c(OC)c(OC)c2)cc(OC)c1OC,inactive
2,CN(C)c1ccc(N=Nc2ccc(S(=O)(=O)O)cc2)c2ccccc12,inactive
3,CC(=O)NC(CC(=O)OCC(=O)Nc1cc(S(=O)(=O)N2CCCCC2)ccc1C)c1ccccc1 (stereo unspecified),inactive
4,C#CCOc1ccc(/C=C2/C(=O)ON=C2C)cc1Br,inactive
5,Cc1ccc(C)c(S(=O)(=O)/N=C2\C=C(NS(=O)(=O)c3ccccc3)C(=O)c3ccccc32)c1,inactive
6,Cc1cc(C)c(S(=O)(=O)ON2C(=O)c3ccccc3C2=O)cc1C,inactive
7,O=C(OCCCN=C1NS(=O)(=O)c2ccccc21)c1ccc(F)cc1,inactive
8,COc1cc(C2C(C#N)=C(N)OC3=C2C(=O)CC(C)(C)C3)cc([N+](=O)[O-])c1O (stereo unspecified),inactive
9,O=C(NN=Cc1cc(Br)c(O)c(Br)c1)c1ccccc1NS(=O)(=O)c1cccs1,inactive
10,CN(C)c1ccc(NC(=O)c2ccc(Cn3cc([N+](=O)[O-])cn3)cc2)cc1,inactive
11,C/C(CCc1oc2c(Br)cc(Br)cc2c1-c1ccc(C)o1)=N\O,inactive
12,CN(c1ccccc1)c1ccc(/C=C(/CCC(=O)O)c2nc3ccccc3s2)cc1[N+](=O)[O-],inactive
13,CCCC(=O)OCCNc1cc(SCc2ccco2)c2nonc2c1[N+](=O)[O-],inactive
14,CC(=O)OCCCNc1cc(SCc2ccco2)c2nonc2c1[N+](=O)[O-],inactive
15,CC(=O)OCCNc1cc(SCc2ccco2)c2nonc2c1[N+](=O)[O-],inactive
16,COc1cc(/C=C2\C(=O)N(c3ccc(NC(C)=O)cc3)N=C2c2ccccc2)ccc1O,inactive
17,CCOc1ccc(N2C(=O)C(Cl)=C(Nc3ccccc3O)C2=O)cc1,inactive
18,C=CCOc1c(Br)cc(/C=C2/C(=O)ON=C2C)cc1OC,inactive
19,Cc1cc(C2C(=O)CC(=O)CC2c2ccccc2)on1 (stereo unspecified),inactive
20,COc1cc(/C=C2/C(=N)N3C(c4ccccc4)=CSC3=NC2=O)ccc1OCC(=O)O,inactive
21,CCc1ccc(N=C2NC(=O)/C(=C/c3cc(Br)c(OCC(=O)O)c(OC)c3)S2)cc1,inactive

row,Compound,outcome
1,O=C1/C(=C/c2cccs2)SC(=S)N1NS(=O)(=O)c1ccccc1,inactive
2,CCCOC(=O)c1c(-c2ccc(C)cc2C)csc1NC(=O)C1C2CCC(O2)C1C(=O)O (stereo unspecified),inactive
3,COc1cccc(-c2[nH]nc3c2C(c2ccoc2)C(C#N)=C(N)O3)c1 (stereo unspecified),inactive
4,O=S(=O)(O)c1cc2onnc2c2ccccc12,inactive
5,CC1CC(=O)C(C(C2=C(O)CC(C)CC2=O)c2ccccc2)=C(O)C1 (stereo unspecified),inactive
6,Cc1[nH][nH]c(=O)c1C(c1ccc(-c2ccc(Cl)c(C(=O)O)c2)o1)c1c(C)[nH][nH]c1=O,inactive
7,Cc1[nH][nH]c(=O)c1C(c1ccc(-c2cccc(Cl)c2)o1)c1c(C)[nH][nH]c1=O,inactive
8,Cc1[nH]n(-c2ncc(-c3ccccc3)s2)c(=O)c1C(c1ccc(Br)cc1)C(C#N)C#N (stereo unspecified),inactive
9,O=C(O)c1cc([N+](=O)[O-])c(Nc2cccc3ccccc23)c([N+](=O)[O-])c1,inactive
10,O=C1Nc2ccc(F)cc2C12Nc1ccccc1-c1nnc(SCc3ccccc3Cl)nc1O2 (stereo unspecified),inactive
11,CCc1ccc([C@@H]2CC=C(C(=O)O)[C@H](c3ccc(Cl)cc3)N2S(=O)(=O)c2ccc(C)cc2)cc1,inactive
12,O=C(O)[C@H](Cc1ccccc1)N1C(=O)c2c(Cl)c(Cl)c(Cl)c(Cl)c2C1=O,inactive
13,Cc1cc(C)c2nc(N3C(=O)C(O)=C(C(=O)c4ccco4)C3c3cccc(O)c3)sc2c1 (stereo unspecified),inactive
14,COc1ccc(CNC(=O)CCCC2=NS(=O)(=O)c3ccccc3N2)cc1,inactive
15,Cc1[nH]n(-c2ccccc2)c(=O)c1C(c1ccccc1[N+](=O)[O-])C(C#N)C#N (stereo unspecified),inactive
16,O=C1CCC/C1=C/Nc1ccc2c(c1)OCO2,inactive
17,N#Cc1c2c(c(-c3ccco3)[nH]c1=O)CCCC2,inactive
18,Cn1c(=O)c([N+](=O)[O-])c(Oc2ccccc2)c2ccccc21,inactive
19,O=Nc1c(O)ccc2cc(S(=O)(=O)O)ccc12,inactive
20,COC(=O)c1cc(C(=O)OC)cc(N2C(=O)CC(NNC(=O)c3ccccc3Cl)C2=O)c1 (stereo unspecified),inactive
21,O=C(O)/C=C/C(=O)Nc1ccc(C2(c3ccc(NC(=O)/C=C/C(=O)O)cc3)c3ccccc3-c3ccccc32)cc1,inactive

row,Compound,outcome
1,CCCn1nc(NS(=O)(=O)c2cccc3nonc23)c2cc3cccc(C)c3nc21,inactive
2,Cc1ccc(/C=C2\SC(=S)N(NS(=O)(=O)c3ccc(C)cc3)C2=O)cc1,inactive
3,Cc1ccc(-c2nnc(Nc3ccc(CC(N)=O)cc3)c3ccccc23)cc1S(N)(=O)=O,inactive
4,Cc1nc(Nc2ccc(C(=O)O)cc2)nc(Nc2ccc(C(=O)O)cc2)c1[N+](=O)[O-],inactive
5,CC1=CC(=O)C(Sc2ccc(C)cc2)=CC1=O,inactive
6,O=C(CCN1C(=O)/C(=C/c2ccc3c(c2)OCO3)SC1=S)Nc1cccc(C(=O)O)c1,inactive
7,COc1ccc2nc(N3CCC(O)CC3)c(C#N)cc2c1,inactive
8,CCOC(=O)c1c(=O)n(O)c2ccc(C)cc2[n+]1[O-],inactive
9,Cc1ccc(-c2ccc(/C=C3\C(=O)ON=C3c3ccccc3)o2)c([N+](=O)[O-])c1,inactive
10,COc1ccc(/C=C2\C(=O)ON=C2c2ccccc2)cc1OC,inactive
11,COc1cccc(/C=C2/C(=O)NN(c3ccc(C)c(C)c3)C2=O)c1,inactive
12,CCOc1cc(/C=N/N=C2/NC(=O)C(CC(=O)O)S2)ccc1OCc1ccc(Cl)cc1 (stereo unspecified),inactive
13,Cn1cc([N+](=O)[O-])c(C(=O)N(Cc2ccccc2)Cc2ccccc2)n1,inactive
14,COc1ccc(Br)cc1/C=C/C(=O)NC(=S)Nc1ccc(Cl)c(C(=O)O)c1,inactive
15,CNc1ccc(Br)cc(C(=O)/C=C/c2cccc(OC)c2OC)c1=O,inactive
16,CC1(C)CC(=O)C(C(C2=C(O)CC(C)(C)CC2=O)c2ccc(O)c([N+](=O)[O-])c2)=C(O)C1,inactive
17,O=C(O)/C(=C\c1c(C(=O)O)[nH]c2cc(Cl)cc(Cl)c12)c1ccccc1,inactive
18,Oc1c(Br)cc(/C=N/n2c(-c3ccccc3)n[nH]c2=S)cc1Br,inactive
19,CCOCCCNC(=O)CC1Oc2ccc(C)cc2NC1=O (stereo unspecified),inactive
